Reference: PubChem BioAssay AID2016 (NMMLSC, 2009)
Screen size: about 330,000 compounds; about 1,700 (0.52%) were called active.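 The calls were made as follows: active = GFP response versus DMSO above a set limit, roughly screen mean plus 3 SD (cut at about 180% in these data); inconclusive = fewer than 70 cells counted for a yeast strain; inactive = the rest.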 The list comes from a sample in which actives are over-represented; it also holds similar structures and randomly drawn compounds.

experiment: modulators of MEP2-GFP levels in yeast, primary screen, S. cerevisiae, multiplex flow cytometry, MLPCN library (AID 2016);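 also: median GFP fluorescence of the barcode-gated MEP2-GFP cells per well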; conditions: S. cerevisiae MEP2-GFP strain, 3 h, at 10 µM, hits give high values, 100% = DMSO control level

GFP response vs DMSO, inactive:
COc1ccc(S(=O)(=O)N(C)CC(=O)NCCCN2CCOCC2)cc1Cl 95.1%, Cc1noc(C)c1CCC(=O)N1CCCC(CO)(Cc2ccccc2)C1 (stereo not given) 96.4%, CSc1nc2nc3c(c(=O)n2[nH]1)CCC3 95.3%, O=C(COc1ccc(Cl)cc1)Nc1ccccc1CO 98.3%, Cc1cc(OCC(=O)Nc2c(C)n(C)n(-c3ccccc3)c2=O)ccc1[N+](=O)[O-] 112%, N#CCCN1CCN(S(=O)(=O)c2ccc(S(=O)(=O)NC3CCCCC3)cc2)CC1 107%, CCOc1ccc(C(C(=O)NC2CCCC2)N(C(=O)c2snc(C(N)=O)c2N)C2CCCC2)cc1 (stereo not given) 113%, CN(C)C(=O)c1cccn(Cc2cccc(C(F)(F)F)c2)c1=O 97.2%, O=C(NCc1ccco1)C1CCCN(S(=O)(=O)c2cccc3nonc23)C1 (stereo not given) 97.8%, COc1ccc(C(=O)N(Cc2ccccc2)c2ccc(C)cc2)cc1S(=O)(=O)N1CCOCC1 103%, COc1cc(C(=O)Nc2cc(C(F)(F)F)ccc2N2CCOCC2)ccc1O 106%, CCCCN1C(=O)c2ccc(C(=O)Nc3ccc(S(=O)(=O)N(C)C)cc3)cc2C1=O 87.8%, COc1ccc(NC(=O)CSc2nncc(=O)n2N)cc1OC 104%, O=C(CCC(=O)N1CCN(S(=O)(=O)c2ccccc2)CC1)NC1CCCc2ccccc21 (stereo not given) 108%, Cc1nccn1CC(=O)N/N=C/c1ccc(O)c(O)c1 105%, COc1ccc(/C=N/Nc2ncnc3sc4c(c23)CCCC4)cc1O 106%, O=C(NCC1CCCO1)/C(=C\c1ccco1)NC(=O)c1ccccc1 (stereo not given) 102%, COc1cc(Cl)c(C)cc1NC(=O)CSc1nnc(CN2CCCC2)o1 105%, CCOc1ncccc1C(=O)OCC(=O)NC1CC1 100%, O=C(NCCc1ccccc1)C(=O)NCC1OCCN1S(=O)(=O)c1cccs1 (stereo not given) 108%, Cc1ccc2nc(-c3ccc(SCC(=O)Nc4cc(C)on4)nc3)[nH]c2c1 103%, O=C1/C(=C\Nc2ccccc2)CCN1c1ncccn1 127%, COc1ccc(CCNC(=O)c2ccccc2-c2ccccc2C(=O)O)cc1OC 93%, CC1CC(NC(=O)/C(C#N)=C/c2ccc[nH]2)CC(C)(C)C1 (stereo not given) 90.7%, Cc1cc(=O)oc2c3c(cc(OCC(=O)NCCC(=O)N[C@@H](C)C(=O)O)c12)OC(C)(C)CC3 92.9%, Cc1ccc(S(=O)(=O)c2nnn3c2nc(N2CCN(c4ccccn4)CC2)c2ccccc23)cc1 112%, CC(C)CC(CO)N1CCN(C(=O)c2ccc(Cl)cc2Cl)CCC1=O (stereo not given) 96.1%, COc1ccc2cc1Oc1ccc(cc1)C[C@H]1c3cc(c(OC)cc3CCN1C)Oc1c(O)c(OC)cc3c1[C@H](C2)N(C)CC3 99.2%, CCc1ccccc1NC(=O)CSc1nnc([C@@H](NC(=O)OC(C)(C)C)C(C)C)o1 88.8%, CNC(=O)Nc1cc(C(C)(C)C)no1 107%, CC(=O)NCC(=O)N1CCC(n2nccc2NC(=O)CCCc2ccccc2)CC1 95.6%, O=C(c1cc(S(=O)(=O)N2CCOCC2)ccc1Cl)N1CCOCC1 103%, COCCNc1nc2nonc2nc1N1CCCC1c1nccs1 (stereo not given) 90.4%, COc1ccc(NS(=O)(=O)c2cc(C(=O)Nc3ccccc3C(=O)O)ccc2C)cc1 95.4%, CCCCNC(=O)C1(O)c2ccccc2NC(=O)N1c1ccc(Cl)cc1 (stereo not given) 108%, Cc1cccc2sc(N(CCCN(C)C)C(=O)CCS(=O)(=O)c3ccccc3)nc12 93.5%, CC1CCN(C(=O)/C(=C\c2ccccc2)NC(=O)c2ccccc2)CC1 106%, O=C(N/N=C/c1cccnc1)c1ccc(NC(=O)c2ccc(F)cc2)cc1 99.6%, Cc1noc(C)c1NC(=O)Nc1ccc2c(c1)C(=O)N([C@H](C)CO)C[C@H](C)[C@@H](CN(C)C(=O)Nc1ccc(C(F)(F)F)cc1)O2 103%, Cc1cc(NS(=O)(=O)c2ccc(NC(=O)c3cccc(OC(F)F)c3)cc2)nc(C)n1 92%, CCn1c(C)nc2c1C(=O)c1ccccc1C2=O 93.7%, NC1=NC(c2ccc([N+](=O)[O-])cc2)N(c2ccc(F)cc2)C(N)=N1 (stereo not given) 107%, O=C(CNC(=O)[C@@H]1Cc2ccccc2CN1)NC1CCCCC1 99.4%, O=C(NCC(=O)N1CCN(c2ccccc2F)CC1)c1cccs1 111%

GFP response vs DMSO, active:
Cc1cc(=O)oc2cc(NC(=O)C3CC(=O)N(Cc4ccccc4)C3)ccc12 (stereo not given) 559% [may fluoresce violet], OCc1nc(CO)n(Cc2ccccc2)n1 276% [may fluoresce violet], CCc1ccccc1OCC(=O)Nc1ccc2c(c1)OCCO2 366% [may fluoresce violet], CCN(CC)Cc1csc2ccc(Br)cc12 200%, O=C(O)c1cc(S(=O)(=O)NC2CCCc3ccccc32)ccc1O (stereo not given) 232% [may fluoresce violet], CCOCCn1c(-c2ccccc2)nc2ccccc21 236% [may fluoresce violet], COc1cc(CN2CCCC(C(=O)c3ccc(SC)cc3)C2)cc(Cl)c1O (stereo not given) 596% [may fluoresce violet], O=C(CS(=O)(=O)c1cn(Cc2cccc(F)c2)c2ccccc12)N1CCCCC1 236% [may fluoresce violet], O=[N+]([O-])c1ccc(N2CCNCC2)cc1NCc1cccnc1 309% [may fluoresce violet], CC(Oc1cc2oc(=O)c3c(c2cc1Cl)CCCC3)C(=O)NCc1ccncc1 (stereo not given) 185% [may fluoresce violet], O=C(NCc1ccco1)/C(=C/c1ccco1)NC(=O)c1ccccc1 206% [may fluoresce violet]
